Data from PubChem BioAssay AID1159580 (chemical genetic matrix, 2015).
Where “and” joins values, the source holds several entries; their conditions need not be identical. Identical values can stand only once. Out of some 5,500 compounds screened, about 2,000 (36%) were called active. Inconclusive results (about 18%) are left out. Rule as the data show it: active = normalized growth mostly below about 0.91 (no sharp cut-off); inconclusive = no clear call, values can overlap the other calls; inactive = mostly above about 0.92. Some of the results follow.

Assay: chemical genetic growth profiling, strain panel (AID 1159580);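 also: tested at 20 µM; growth read once vehicle control cultures reached saturation at 30 °C; 1 = growth at the plate median or of vehicle wells; lower values mean less growth of the strain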
Settings: growth OD

Measured: normalized growth

COC(=O)C1=CCCN(C)C1
inactive: S. cerevisiae deletion strains, locus YKL068W, stronger effect = lower value 0.996 | S. cerevisiae deletion strains, locus YKL085W, strain MDH1 (second series), stronger effect = lower value 0.997 | S. cerevisiae deletion strains, locus YKL085W, strain MDH1, stronger effect = lower value 0.997 | S. cerevisiae deletion strains, locus YKL160W, strain elf1, stronger effect = lower value 1.03 | S. cerevisiae deletion strains, locus YKL190W, strain CNB1, stronger effect = lower value 1 | S. cerevisiae deletion strains, locus YKR001C, strain vps1, stronger effect = lower value 1.01 | S. cerevisiae deletion strains, locus YKR026C, strain gcn3, stronger effect = lower value 1.01 | S. cerevisiae deletion strains, locus YKR091W, strain srl3, stronger effect = lower value 1.01 | S. cerevisiae deletion strains, locus YLL001W, strain dnm1, stronger effect = lower value 0.989 | S. cerevisiae deletion strains, locus YLL026W, stronger effect = lower value 1.02 | S. cerevisiae deletion strains, locus YLL041C, strain sdh2, stronger effect = lower value 0.991 | S. cerevisiae deletion strains, locus YLR027C, strain aat2, stronger effect = lower value 1 | S. cerevisiae deletion strains, locus YLR039C, strain RIC1, stronger effect = lower value 0.983 | S. cerevisiae deletion strains, locus YLR058C, strain SHM2, stronger effect = lower value 0.973 | S. cerevisiae deletion strains, locus YLR102C, strain apc9, stronger effect = lower value 1 | S. cerevisiae deletion strains, locus YLR113W, strain HOG1, stronger effect = lower value 0.994 | S. cerevisiae deletion strains, locus YLR221C, strain rsa3, stronger effect = lower value 0.992 | S. cerevisiae deletion strains, locus YLR258W, strain gsy2, stronger effect = lower value 1.01 | S. cerevisiae deletion strains, locus YLR262C, strain YPT6 (second series), stronger effect = lower value 0.986 | S. cerevisiae deletion strains, locus YLR262C, strain YPT6, stronger effect = lower value 0.953 | S. cerevisiae deletion strains, locus YLR268W, strain sec22, stronger effect = lower value 1 | S. cerevisiae deletion strains, locus YLR320W, strain mms22, stronger effect = lower value 0.961 | S. cerevisiae deletion strains, locus YLR330W, strain CHS5, stronger effect = lower value 0.991 | S. cerevisiae deletion strains, locus YLR342W, strain FKS1 (second series), stronger effect = lower value 1.01 | S. cerevisiae deletion strains, locus YLR342W, strain FKS1, stronger effect = lower value 0.995 | S. cerevisiae deletion strains, locus YLR357W, strain rsc2, stronger effect = lower value 1.01 | S. cerevisiae deletion strains, locus YLR370C, strain arc18, stronger effect = lower value 1 | S. cerevisiae deletion strains, locus YLR371W, strain rom2, stronger effect = lower value 0.999 | S. cerevisiae deletion strains, locus YLR384C, strain iki3, stronger effect = lower value 1.02 | S. cerevisiae deletion strains, locus YLR418C, strain cdc73, stronger effect = lower value 1.02 | S. cerevisiae deletion strains, locus YML016C, strain PPZ1, stronger effect = lower value 0.987 | S. cerevisiae deletion strains, locus YML032C, strain rad52, stronger effect = lower value 0.983 | S. cerevisiae deletion strains, locus YML120C, strain ndi1, stronger effect = lower value 1 | S. cerevisiae deletion strains, locus YML124C, strain tub3, stronger effect = lower value 0.994 | S. cerevisiae deletion strains, locus YMR058W, strain fet3, stronger effect = lower value 1.03 | S. cerevisiae deletion strains, locus YMR078C, strain ctf18, stronger effect = lower value 0.996 | S. cerevisiae deletion strains, locus YMR125W, strain sto1, stronger effect = lower value 1.02 | S. cerevisiae deletion strains, locus YMR129W, stronger effect = lower value 1 | S. cerevisiae deletion strains, locus YMR205C, strain PFK2, stronger effect = lower value 0.955 | S. cerevisiae deletion strains, locus YMR223W, strain ubp8, stronger effect = lower value 0.981 | S. cerevisiae deletion strains, locus YMR231W, strain pep5, stronger effect = lower value 1.01 | S. cerevisiae deletion strains, locus YMR263W, strain SAP30, stronger effect = lower value 0.984 | S. cerevisiae deletion strains, locus YMR307W, strain GAS1, stronger effect = lower value 1.01 and 0.99 | S. cerevisiae deletion strains, locus YNL067W, strain RPL9B, stronger effect = lower value 0.979 | S. cerevisiae deletion strains, locus YNL071W, strain lat1, stronger effect = lower value 1.01 | S. cerevisiae deletion strains, locus YNL128W, strain TEP1, stronger effect = lower value 0.986 | S. cerevisiae deletion strains, locus YNL153C, strain GIM3, stronger effect = lower value 0.983 | S. cerevisiae deletion strains, locus YNL175C, strain NOP13, stronger effect = lower value 1.04 | S. cerevisiae deletion strains, locus YNL183C, strain NPR1, stronger effect = lower value 0.953 | S. cerevisiae deletion strains, locus YNL197C, strain WHI3, stronger effect = lower value 1 | S. cerevisiae deletion strains, locus YNL209W, strain ssb2, stronger effect = lower value 1 | S. cerevisiae deletion strains, locus YNL224C, strain SQS1, stronger effect = lower value 1 | S. cerevisiae deletion strains, locus YNL233W, strain BNI4, stronger effect = lower value 0.99 | S. cerevisiae deletion strains, locus YNL248C, strain rpa49, stronger effect = lower value 1.02 | S. cerevisiae deletion strains, locus YNL250W, strain rad50, stronger effect = lower value 0.993 | S. cerevisiae deletion strains, locus YNL271C, strain bni1, stronger effect = lower value 0.995 | S. cerevisiae deletion strains, locus YNL298W, strain CLA4, stronger effect = lower value 1 | S. cerevisiae deletion strains, locus YNL307C, strain MCK1, stronger effect = lower value 0.996 | S. cerevisiae deletion strains, locus YNL322C, strain KRE1 (second series), stronger effect = lower value 1.03 | S. cerevisiae deletion strains, locus YNL322C, strain KRE1, stronger effect = lower value 0.985 | S. cerevisiae deletion strains, locus YNR049C, strain mso1, stronger effect = lower value 0.995 | S. cerevisiae deletion strains, locus YNR052C, strain pop2, stronger effect = lower value 0.995 | S. cerevisiae deletion strains, locus YOL006C, strain TOP1, stronger effect = lower value 0.981 | S. cerevisiae deletion strains, locus YOL012C, strain htz1 0.9 | S. cerevisiae deletion strains, locus YOL147C, strain pex11, stronger effect = lower value 0.992 | S. cerevisiae deletion strains, locus YOR001W, strain rrp6, stronger effect = lower value 0.971 | S. cerevisiae deletion strains, locus YOR061W, strain CKA2, stronger effect = lower value 0.968 | S. cerevisiae deletion strains, locus YOR069W, strain VPS5, stronger effect = lower value 0.997 | S. cerevisiae deletion strains, locus YOR070C, strain gyp1, stronger effect = lower value 1.01 | S. cerevisiae deletion strains, locus YOR080W, strain dia2, stronger effect = lower value 1 | S. cerevisiae deletion strains, locus YOR083W, strain WHI5 (second series), stronger effect = lower value 1.02 | S. cerevisiae deletion strains, locus YOR083W, strain WHI5, stronger effect = lower value 1.01 | S. cerevisiae deletion strains, locus YOR106W, strain vam3, stronger effect = lower value 1.04 | S. cerevisiae deletion strains, locus YOR136W, strain idh2, stronger effect = lower value 1 | S. cerevisiae deletion strains, locus YOR144C, strain elg1, stronger effect = lower value 0.997 | S. cerevisiae deletion strains, locus YOR184W, strain ser1, stronger effect = lower value 0.989 | S. cerevisiae deletion strains, locus YOR231W, strain MKK1, stronger effect = lower value 0.994 | S. cerevisiae deletion strains, locus YOR265W, strain rbl2, stronger effect = lower value 1 | S. cerevisiae deletion strains, locus YOR270C, strain vph1, stronger effect = lower value 1.01 | S. cerevisiae deletion strains, locus YOR290C, strain snf2, stronger effect = lower value 1.02 | S. cerevisiae deletion strains, locus YOR316C, strain cot1, stronger effect = lower value 0.993 | S. cerevisiae deletion strains, locus YPL051W, strain arl3, stronger effect = lower value 1.03 | S. cerevisiae deletion strains, locus YPL055C, strain LGE1, stronger effect = lower value 0.977 and 1.03 | S. cerevisiae deletion strains, locus YPL078C, strain atp4, stronger effect = lower value 1.03 | S. cerevisiae deletion strains, locus YPL106C, strain sse1, stronger effect = lower value 1.04 | S. cerevisiae deletion strains, locus YPL240C, strain hsp82, stronger effect = lower value 1 | S. cerevisiae deletion strains, locus YPL241C, strain CIN2, stronger effect = lower value 0.994 | S. cerevisiae deletion strains, locus YPL256C, strain CLN2, stronger effect = lower value 1 | S. cerevisiae deletion strains, locus YPR119W, strain clb2, stronger effect = lower value 0.991 | S. cerevisiae deletion strains, locus YPR141C, strain kar3, stronger effect = lower value 0.99 | S. cerevisiae deletion strains, locus YPR163C, strain tif3, stronger effect = lower value 0.999 | S. cerevisiae deletion strains, locus YPR167C, strain met16, stronger effect = lower value 1 | S. cerevisiae deletion strains, strain wtn01, stronger effect = lower value 0.994 | S. cerevisiae strains, strain wild type, stronger effect = lower value 0.993
